Compound activity deposited in PubChem by Pan Lab, Icahn School of Medicine at Mount Sinai.
The full list was thinned out, with hits kept by preference.
ROC1-CUL1 inh = inhibitors of human ROC1-CUL1 ubiquitin ligase activity; P62877+Q13616; in vitro K48 di-Ub FRET, acceptor:donor ratio, 45 min; inhibition, % at 10 µM; 140,000 compounds, 0.6% hits; AID 1347404; in the data active means inhibition above about 25%
Target sequence (P62877 whole entry, looked up): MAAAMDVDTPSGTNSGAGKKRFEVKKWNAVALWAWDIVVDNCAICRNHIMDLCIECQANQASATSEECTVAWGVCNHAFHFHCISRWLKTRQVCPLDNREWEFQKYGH
Target sequence (Q13616 whole entry, looked up): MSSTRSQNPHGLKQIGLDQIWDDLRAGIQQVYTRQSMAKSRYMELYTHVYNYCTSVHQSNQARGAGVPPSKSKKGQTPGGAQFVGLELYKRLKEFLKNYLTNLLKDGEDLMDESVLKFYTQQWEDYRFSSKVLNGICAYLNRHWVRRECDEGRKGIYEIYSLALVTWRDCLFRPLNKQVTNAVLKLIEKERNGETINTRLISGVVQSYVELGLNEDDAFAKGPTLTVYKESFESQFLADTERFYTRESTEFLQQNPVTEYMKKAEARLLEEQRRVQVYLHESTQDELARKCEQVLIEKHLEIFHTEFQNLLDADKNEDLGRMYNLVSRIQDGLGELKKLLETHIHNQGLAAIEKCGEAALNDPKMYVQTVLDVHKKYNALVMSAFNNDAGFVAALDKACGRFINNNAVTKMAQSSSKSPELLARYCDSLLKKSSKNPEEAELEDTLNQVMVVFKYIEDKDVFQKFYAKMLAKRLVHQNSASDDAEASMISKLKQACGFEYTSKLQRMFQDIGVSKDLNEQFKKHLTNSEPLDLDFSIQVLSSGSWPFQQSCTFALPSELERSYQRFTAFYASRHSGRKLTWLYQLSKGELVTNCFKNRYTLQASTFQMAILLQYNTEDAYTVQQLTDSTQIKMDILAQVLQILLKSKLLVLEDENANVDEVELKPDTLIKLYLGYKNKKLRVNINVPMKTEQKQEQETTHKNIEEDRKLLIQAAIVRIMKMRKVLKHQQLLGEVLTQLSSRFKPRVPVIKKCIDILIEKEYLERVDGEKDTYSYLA
A number is an active result; - = inactive.

SMILES	ROC1-CUL1 inh
O=C1NC(=S)N=C1Cc1cc(Br)cc(Br)c1O	-
C/C(=C\Cn1cnc(C(N)=O)c1N)COC(C)(C)C	-
COc1ccc(CNc2ccc(C(=O)O)cc2C)cc1	-
Oc1ccc2c(c1)c(-c1ccccc1)nn2-c1ccccc1	-
O=C(Nc1ccc2scnc2c1)c1ccc(C2CCCN2)s1 (stereo not given)	99
CC(C)c1nc(CNC(=O)c2ccc(NC3CCCC3)nc2)no1	-
O=C1NC(=S)N(c2cccc(Cl)c2Cl)C(=O)/C1=C/c1ccc(N2CCOCC2)cc1	29
CCOc1cc(CNc2ccc(O)cc2)cc(Cl)c1OCc1ccc(Cl)cc1	86
O=c1ccc(=O)n(-c2ccccc2)[nH]1	-
O=C(CSc1ccc(Cl)cc1)Nc1ccc(N2CCN(C(=O)c3cccs3)CC2)cc1	-
COc1cc(C=Nc2ccccc2C)c([N+](=O)[O-])cc1OC	-
Cc1ccccc1C(=O)N1CCN(c2ccc(NC(=O)CSc3ccc(Cl)cc3)cc2)CC1	30
COc1cc(OC)cc(C(=O)Oc2ccc(Cl)cc2-n2c(C)ccc2C)c1	-
C/C(=N\N1CCN(C2c3ccccc3-c3ccccc32)CC1)c1ccc(F)cc1	-
CCOC(=O)C1CCN(CC(O)COc2cccc(C)c2)CC1 (stereo not given)	-
CCOC(=O)c1c(C)sc(-c2c(-c3ccc4c(c3)OCCO4)[nH]c3c2c(=O)[nH]c(=O)n3C)c1O	30.5
Brc1cnc2c(Br)cncc2c1	-
CC(/C=C1\SC(=S)N(NC(=O)c2cccc(O)c2)C1=O)=C\c1ccccc1	-
CCOC(=O)N1CC=C2C(C#N)C(=N)C(C#N)(C#N)[C@H](c3cccc(F)c3)[C@H]2C1 (stereo not given in full)	-
Nc1nonc1-n1nnc(CNc2ccccc2)c1CNc1ccccc1	-
O=C1NN(c2ccc(Cl)cc2)C(=O)/C1=C/c1ccc(Cl)cc1	46.1
Cc1c(Sc2c(C)n(C)n(-c3ccccc3)c2=O)c(=O)n(-c2ccccc2)n1C	-
COc1ccc(C2Oc3nc(SC)nnc3-c3ccccc3N2C(=O)c2ccccc2)cc1OC (stereo not given)	-
CCN1C(=O)/C(=C/c2ccc(F)c(Br)c2)SC1=S	-
Cc1cccc2c(C(=O)O)cc(-c3ccc(-c4ccccc4)cc3)nc12	-
SMILES	ROC1-CUL1 inh
CCN(CC)CCN(C)C(=O)c1cn(Cc2ccccc2Cl)nn1	-
Fc1ccc(Nc2ncnc3ccccc23)cc1Cl	-
CN1CCC(C2c3ccccc3CCc3sccc32)CC1 (stereo not given)	-
Cc1cc(Cl)ccc1NC(=S)N1CCN(C/C=C/c2ccccc2)CC1	-
N#Cc1cccc(NC(=O)c2ccc(-c3ccccc3)cc2)c1	-
CC(C)C(=O)Nc1c(Cl)cccc1Cl	-
CN=C1CC=CC=C(C(=O)/C=C/c2ccc3c(c2)OCO3)C1=O	93
COc1cc2oc(=O)cc(C)c2c(OC)c1OC(C)=O	-
CC(=O)Nc1ccc(N2CC(C(=O)N3CCN(c4ccccc4)CC3)CC2=O)cc1 (stereo not given)	-
CC(C)(C)c1ccc(S(=O)(=O)c2cnc(SCC(=O)Nc3ccc(F)c(Cl)c3)[nH]c2=O)cc1	-
COc1ccc(-n2c(-c3ccccc3)nnc2-c2ccc(Cl)cc2)cc1	-
CCc1csc(CNC(=O)c2ccc(N3CCCC(C(N)=O)C3)nc2)n1 (stereo not given)	-
O=C1NN(c2ccc(I)cc2)C(=O)/C1=C\c1ccc(O)cc1O	-
CCN=C1CC=CC=C(c2ccc3ccccc3n2)C1=O	-
CN1C(=O)/C(=C/c2ccc(N3CCCC3)cc2)C(=O)NC1=S	-
CC1=CC(C)(C)N(C(=O)COc2nc3ccccc3s2)c2ccc(C(c3ccccc3)(c3ccccc3)c3ccccc3)cc21	-
COc1ccccc1C1(CC(=O)N(C)CC2Cc3ccccc3O2)CC(=O)N(C2CCCC2)C1=O (stereo not given)	-
COc1ccc(C(=O)Oc2c(Sc3ccc(C)cc3)c(C)nn2C(C)(C)C)cc1OC	-
Cc1c(C(=O)O)cccc1-n1c(C)cc(/C=N/Nc2ccc([N+](=O)[O-])cn2)c1C	82
COCCN1CCCC(O)(CN2CCCC2)C1=O (stereo not given)	-
N#Cc1ccccc1-c1ccc(/C=C2/SC(=O)NC2=O)o1	-
Cc1ccc(N2NC(=O)/C(=C/c3cccc(Br)c3)C2=O)cc1	-
CCC(CC)C(=O)N1CCc2c(cnc(C)c2CNS(=O)(=O)c2cccs2)C1	-
CC1=C([N+](=O)[O-])CS(=O)(=O)/C1=C\c1ccco1	-
Cc1ccc(C2=NN3C(=N)/C(=C/c4cccc(OCc5ccc(F)cc5)c4)C(=O)N=C3S2)cc1	-
SMILES	ROC1-CUL1 inh
Cc1ccc(C2(C(F)(F)F)NC(=O)N3c4ccccc4SC3N2)cc1 (stereo not given)	-
COc1cccc(/C=C2\SC(=Nc3ccc(C)c(Cl)c3)NC2=O)c1OCC(=O)O	97
O=C1NN(c2ccc(I)cc2)C(=O)/C1=C\c1cccc(I)c1	-
Nc1ccccc1C#Cc1ccccc1	-
CCc1ccc(C2=C/C(=C/c3ccc(C(=O)OC)cc3)C(=O)O2)cc1	-
COc1ccccc1NC(=O)CSc1ncc2c(n1)-c1cc(Cl)ccc1N(C)S2(=O)=O	-
CCOC(=O)C1=C(C)N=c2s/c(=C/c3ccc(C(=O)O)cc3)c(=O)n2C1c1ccc(C(C)C)cc1 (stereo not given)	90
Cc1[nH]n(-c2ccccc2)c(=O)c1C(C[N+](=O)[O-])c1ccc(Br)cc1 (stereo not given)	70
CCCCCCCC1=NN2C(=N)/C(=C/c3ccc(-c4ccc(Cl)cc4)o3)C(=O)N=C2S1	-
C=CCn1c(=O)c2c(nc3n(-c4ccccc4O)c(C)c(C)n23)n(C)c1=O	-
CN=C1CC=CC=C(/C(C)=N/Nc2ccccc2)C1=O	-
COC(=O)c1c(C)sc(-c2c(-c3ccc4c(c3)OCCO4)[nH]c3c2c(=O)n(C)c(=O)n3C)c1O	-
CCSC(=O)N1C=Cc2ccccc2C1(C#N)C(=S)SC (stereo not given)	-
c1ccc2c(c1)c(N1CCOCC1)nn1nnnc21	-
COC(=O)c1cc(-c2ccc(/C=C3/SC(=O)NC3=O)o2)ccc1Cl	-
O=C(NC1CCCCC1)N1CCCn2c(SCc3ccccc3Cl)nnc21	-
CCOC(=O)C1C(C)=NC(=S)C(C#N)=C1c1ccccc1 (stereo not given)	-
CCn1c2ccccc2c2cc(C=C3C(=O)NC(=S)NC3=O)ccc21	-
Cc1ccc(C(=O)Oc2cc(Cl)nnc2-c2ccccc2)cc1	-
CCC(=O)NS(=O)(=O)c1cccnc1Nc1cccc(Cl)c1Cl	-
Cc1c(CC(=O)NCc2ccon2)c2c(n1CCc1ccccc1)CCCC2=O	29
Cc1ccccc1SC(CCN(C)C)c1ccccc1 (stereo not given)	-
Cc1c(C2(c3c(C)n(C)c4ccccc34)C(=O)N(Cc3ccccc3Cl)c3ccccc32)c2ccccc2n1C	-
CN(c1ccccc1)c1ccc(/C=C2\C(=O)NN(c3ccccc3)C2=O)cc1	31
COC(=O)CCC(=O)N1CCc2onc(-c3ccccc3F)c2C1	-
